Some test systems named below: SR leukemia; RPMI-8226 leukemia; OVCAR-8 ovarian; OVCAR-5 ovarian; OVCAR-4 ovarian; SK-OV-3 ovarian; IGROV1 ovarian; OVCAR-3 ovarian; NCI/ADR-RES ovarian; T-47D breast; BT-549 breast; MCF7 breast; HCT-116 colon; HCC-2998 colon; KM12 colon; MDA-MB-468 breast; HS 578T breast; MDA-MB-435 melanoma; SW-620 colon.
What all share (assay): NCI-60 one-dose screen, 48 h (100 = growth as untreated, 0 = no growth, -100 = all killed)
What all share (conditions): 10 µM unless noted

Our source for the growth values is PubChem BioAssay (NCI).

This is part of a sample that, as a whole, favours compounds with a hit. Of some 83,000 tested, about 20% had one in any assay.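 Cell lines were cultured in 96-well plates, exposed to a single compound concentration, and assessed for percent growth 48 hours later.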 A number with no mark means an inactive call. Active and inactive are the calls of the source. Rule for the calls: active = growth percent below 10; inactive = the rest.

Turning to `C(=C\c1cc(/C=C/c2ccccc2)c2ccccc2n1)/c1ccccc1`, the growth in the test on SR leukemia was 36.7%; in the test on RPMI-8226 leukemia, 25.3%; in the test with OVCAR-8 ovarian, 78.4%; in the test on OVCAR-5 ovarian it was 136%; in the test on OVCAR-4 ovarian it was 98.6%; in the test with SK-OV-3 ovarian it was 121%. Also, the growth in the test on IGROV1 ovarian is 118%; in the test with OVCAR-3 ovarian, 103%; with NCI/ADR-RES ovarian, 69.7%; in the test with T-47D breast, 78.3%; in the test on BT-549 breast, 126%; in the test on MCF7 breast, 37.3%. Also, the growth with HCT-116 colon is 17.3%; in the test with HCC-2998 colon, 101%; in the test on KM12 colon it was 95.6%; in the test with MDA-MB-468 breast it was 107%.

As to `CN(C)c1nc(NCCNS(=O)(=O)c2ccc(C3=Nc4c(N)nc(N)nc4NC(c4ccc(F)cc4)C3)cc2)nc(Nc2ccc(F)cc2)n1` (stereo unspecified), the growth was 0.331% (active) in the test on SR leukemia; -6.35% (active) in the test with RPMI-8226 leukemia; 43.5% in the test with OVCAR-8 ovarian; 40.8% with OVCAR-4 ovarian; 73.4% in the test with SK-OV-3 ovarian; 38.6% in the test on IGROV1 ovarian. For the same molecule, the growth is 40.9% with OVCAR-3 ovarian; 51.8% with HS 578T breast; 98% in the test with NCI/ADR-RES ovarian; 40.6% with T-47D breast; 48.7% with BT-549 breast; 31% in the test on MDA-MB-435 melanoma. For the same molecule, the growth in the test on SW-620 colon is 39.4%; in the test with MCF7 breast, 5.29% (active); in the test with HCT-116 colon it was 30.6%; with HCC-2998 colon it was 28.6%; with KM12 colon, 24.5%; in the test on MDA-MB-468 breast it was -40.7% (active).

With `Clc1ccc(-c2ccc(OCCCN3CCN(c4ccncc4)CC3)cc2)cc1`, the growth in the test with SR leukemia is -21.2% (active); in the test with RPMI-8226 leukemia it was -9.75% (active); with OVCAR-8 ovarian it was 86.3%; with OVCAR-4 ovarian, 64.7%; with SK-OV-3 ovarian, 58%; in the test on IGROV1 ovarian it was 93.7%. Besides, the growth in the test with OVCAR-3 ovarian was 67.4%; in the test with HS 578T breast it was 82.5%; in the test with NCI/ADR-RES ovarian, 49.7%; with T-47D breast it was 15.6%; with BT-549 breast, 75.4%; with MDA-MB-435 melanoma it was 33.5%. The growth in the test with SW-620 colon is -8.83% (active); in the test on MCF7 breast, -1.15% (active); with HCT-116 colon, -28.8% (active); in the test on HCC-2998 colon, 21.2%; with KM12 colon, 61.4%; in the test with MDA-MB-468 breast, -9.68% (active).

In the case of `O=C(/C=C/c1cccc(OCc2ccccc2)c1)c1nc2ccccc2[nH]1`, the growth is -33.3% (active) in the test with SR leukemia; -52% (active) with RPMI-8226 leukemia; 58% in the test with OVCAR-8 ovarian; 105% in the test with OVCAR-5 ovarian; 59.4% with OVCAR-4 ovarian; 87.8% in the test with SK-OV-3 ovarian. The growth with OVCAR-3 ovarian is 38.3%; with NCI/ADR-RES ovarian it was 64.5%; in the test with T-47D breast it was 13.7%; with BT-549 breast it was 8.5% (active); in the test with MDA-MB-435 melanoma, 72%; in the test with MCF7 breast, 3.28% (active). For the same molecule, the growth in the test on HCT-116 colon is -36.1% (active); in the test with HCC-2998 colon it was -5.62% (active); with KM12 colon, 4.96% (active).

As to `N#Cc1c(-c2cccnc2)cc(-c2ccc3ccccc3c2)[nH]c1=O`, the growth with SR leukemia was 73.7%; in the test with RPMI-8226 leukemia it was 51.5%; in the test with OVCAR-8 ovarian it was 78%; in the test with OVCAR-5 ovarian, 106%; in the test with OVCAR-4 ovarian, 64.6%; with SK-OV-3 ovarian, 112%. Moreover, the growth in the test with OVCAR-3 ovarian is 102%; with NCI/ADR-RES ovarian it was 75.3%; in the test on T-47D breast, 93%; with BT-549 breast it was 57.6%; in the test with MDA-MB-435 melanoma, 99.4%; in the test on MCF7 breast, 60.5%. Besides, the growth in the test on HCT-116 colon is 80%; in the test with HCC-2998 colon, 96.4%; in the test with KM12 colon, 92.9%; in the test on MDA-MB-468 breast it was 94.1%.

Regarding `Cn1cc(-c2cc3nc(-c4cn(C)c5ncc(Br)cc45)cc(N)n3n2)c2ccccc21`, the growth in the test on SR leukemia is -20.7% (active); with RPMI-8226 leukemia, -2.62% (active); with OVCAR-8 ovarian, -10.9% (active); in the test on OVCAR-5 ovarian, -49.5% (active); with OVCAR-4 ovarian, 20%; in the test on SK-OV-3 ovarian, -24% (active). Moreover, the growth in the test on OVCAR-3 ovarian is -18.5% (active); with HS 578T breast, -19.7% (active); in the test with NCI/ADR-RES ovarian, -23.5% (active); with T-47D breast it was -40.9% (active); in the test with BT-549 breast, -73% (active); with MDA-MB-435 melanoma, -70.8% (active). The growth in the test with SW-620 colon is -48% (active); in the test on HCT-116 colon it was -100% (active); in the test with HCC-2998 colon, -89% (active); with KM12 colon, -55.5% (active).

With `O=C(NN1C(=O)/C(=C/C=C/c2ccc([N+](=O)[O-])o2)SC1=S)c1ccccc1O`, the growth is 3.37% (active) with SR leukemia; -4.22% (active) in the test on RPMI-8226 leukemia; -68.2% (active) in the test on OVCAR-8 ovarian; -100% (active) in the test with OVCAR-4 ovarian; -9.85% (active) in the test on SK-OV-3 ovarian; -95.5% (active) with IGROV1 ovarian. Moreover, the growth with OVCAR-3 ovarian was -100% (active); with HS 578T breast, -5.32% (active); in the test on NCI/ADR-RES ovarian, -0.0269% (active); with T-47D breast it was -59.4% (active); in the test with BT-549 breast, -91.3% (active); with MDA-MB-435 melanoma, -89.7% (active). Besides, the growth is -69.5% (active) with SW-620 colon; -49.7% (active) in the test on MCF7 breast; -68.5% (active) with HCT-116 colon; -97% (active) in the test with HCC-2998 colon; -83.5% (active) with KM12 colon; -75.4% (active) in the test on MDA-MB-468 breast.

For the molecule `O=C(O)c1cccc(-c2ccc(/C=N/NC(=O)c3[nH]c4ccc(Br)cc4c3-c3ccccc3)o2)c1`, the growth in the test on SR leukemia is 21.1%; in the test on RPMI-8226 leukemia, 96.5%; in the test on OVCAR-8 ovarian, 66.4%; with OVCAR-5 ovarian, 107%; in the test on OVCAR-4 ovarian it was 73%; in the test on SK-OV-3 ovarian it was 110%. The growth is 17.1% in the test on OVCAR-3 ovarian; 73.7% in the test on NCI/ADR-RES ovarian; 55.3% with T-47D breast; 34.7% with BT-549 breast; 43.9% with MDA-MB-435 melanoma; 53.1% in the test on MCF7 breast. Besides, the growth with HCT-116 colon is 66.2%; with HCC-2998 colon it was 84.8%; in the test with KM12 colon, 79.3%; with MDA-MB-468 breast, -12.6% (active).

Turning to `CCCCSc1nc(NCCc2c[nH]c3ccccc23)c(C#N)c(-c2ccc(F)cc2)n1`, the growth is 5.24% (active) in the test with SR leukemia; 49.7% in the test with RPMI-8226 leukemia; 75.1% with OVCAR-8 ovarian; 76.1% in the test on OVCAR-4 ovarian; 83% in the test on SK-OV-3 ovarian; 92.3% with IGROV1 ovarian. The growth in the test on OVCAR-3 ovarian is 74.3%; in the test with HS 578T breast, 58.3%; with NCI/ADR-RES ovarian, 58.2%; with T-47D breast, 48.5%; in the test with BT-549 breast it was 101%; with MDA-MB-435 melanoma it was 73.1%. The growth with SW-620 colon is 60.4%; in the test with MCF7 breast it was 44.8%; in the test on HCT-116 colon, 26.5%; in the test with HCC-2998 colon, 64.9%; in the test on KM12 colon, 32%; with MDA-MB-468 breast it was 69.8%.
